Seven molecules from PubChem BioAssay (EPA / NIEHS) can be followed below.

The structures appear in SMILES notation. Values joined by “and” are separate entries in the source; they are usually repeats but may differ in a detail not shown here. Equal values may be shown once. Records with an inconclusive call do not appear. More than one record can exist for a structure, and the calls need not agree. Active and inactive are the calls of the source. Rule for the calls, unless noted: active = hit-call score of the fitted dose curve at least 0.9, where 1 is the maximum; inconclusive = response in the unintended direction; inactive = score below 0.9.

Experiment [1] addresses human Dopamine Transporter (DAT), SLC6A3 (gene 6531) (UniProt Q01959). Description: NVS_TR_hDAT: NovaScreen (NVS) Transporter Assay for human Dopamine Transporter (DAT) (AID 2283374).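 Note: activity means loss of bound radioligand signal relative to DMSO.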 The procedure, abridged:
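Test chemicals were first screened in duplicate at 25 uM, with actives retested as concentration series. Displacement of a specific radioligand from cell-free human dopamine transporter was measured after 1 h by filtration and scintillation counting.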

Experiment [2] has as its target Estrogen receptor beta (Homo sapiens) (UniProt Q92731). Description: OT_ER_ERbERb_1440: Odyssey Thera (OT) 24-hour HEK293T Protein-Complementation Assay for Estrogen Receptor-beta/-beta Homodimer (AID 2283380).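 Note: fluorescence gain from ER beta LBD homodimer complementation read by laser scanning cytometry; scored as signal increase over DMSO baseline for both agonists and antagonists.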 A digest of the protocol:
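Fluorescence increase, nuclear for agonists or whole-cell for antagonists, relative to DMSO vehicle, quantified by laser scanning cytometer after fixation and Draq5 staining. Readout from 24 h treatment of HEK293T cells carrying complementation-paired ER beta LBD (aa 310-547).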

Experiment [3] concerns the target Estrogen receptor (Homo sapiens) (UniProt P03372). The experiment is described as follows: OT_ERa_GFPERaERE_0480: Odyssey Thera (OT) 8-hour HeLa Transcription Induction Assay for Estrogen Receptor (AID 2283381; active = hit-call score of the fitted dose curve at least 0.9, where 1 is the maximum; inactive = score below 0.9). A digest of the protocol:
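Fluorescent reporter signal, imaged by microscopy and scored with image-analysis algorithms, was taken 8 h after chemical dosing of HeLa cells; activity was fitted upward relative to DMSO.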

Experiment [4] has the same target. The experiment is described as follows: OT_ERa_GFPERaERE_0120: Odyssey Thera (OT) 2-hour HeLa Transcription Induction Assay for Estrogen Receptor (AID 2283382). A digest of the protocol: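 HeLa, 384-well, 2 h chemical exposure; GFP reporter induction (ERE), fluorescence microscopy; high content image analysis; positive fitting direction vs DMSO.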
In experiment [5] the target is Bile acid receptor (Homo sapiens) (UniProt Q96RI1). The experiment is described as follows: OT_FXR_FXRSRC1_0480: Odyssey Thera (OT) 8-hour HEK293T Protein-Complementation Assay for Farnesoid X receptor/SRC-1 Co-activator (AID 2283383). A digest of the protocol:
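Human kidney HEK293T cells carried FXR/SRC-1 fragment-complementation constructs. Compounds were added and incubated 8 h. Reporter reassembly upon receptor–co-activator interaction was then quantified by fluorescence, with curves fitted in the positive direction relative to DMSO.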

For experiment [6] the target is unchanged. The experiment is described as follows: OT_FXR_FXRSRC1_1440: Odyssey Thera (OT) 24-hour HEK293T Protein-Complementation Assay for Farnesoid X receptor/SRC-1 Co-activator (AID 2283384). A digest of the protocol:
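Compounds are applied to human kidney HEK293T cells expressing bait and prey fused to reporter protein fragments; after 24 h, reconstituted reporter fluorescence is measured. Activity is fitted as signal gain over DMSO.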

The target of experiment [7] is Retinoic acid receptor RXR-alpha (Homo sapiens) (UniProt P19793). The experiment is described as follows: OT_NURR1_NURR1RXRa_0480: Odyssey Thera (OT) 8-hour HEK293T Protein Complementation Assay for Nurr1/retinoid X receptor (RXR) (AID 2283385). The procedure, abridged:
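8 h compound exposure, HEK293T; Nurr1/RXRα fragment complementation; fluorescence intensity; positive fitting direction vs DMSO baseline.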

Experiment [8] shares this target. The experiment is described as follows: OT_NURR1_NURR1RXRa_1440: Odyssey Thera (OT) 24-hour HEK293T Protein Complementation Assay for Nurr1/retinoid X receptor (RXR) (AID 2283386). The procedure, abridged:
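Interaction of Nurr1 with RXRα brings fused reporter fragments together in human HEK293T cells, restoring a functional reporter. Fluorescence intensity is measured 24 h after chemical treatment, and values are analysed in the positive direction against DMSO.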

In experiment [9] the target is Peroxisome proliferator-activated receptor gamma (Homo sapiens) (UniProt P37231). The experiment is described as follows: OT_PPARg_PPARgSRC1_0480: Odyssey Thera (OT) 8-hour Protein-Complementation Assay for Peroxisome Proliferator-activated Receptor Gamma / SRC-1 Co-activator (AID 2283387).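 Note: nuclear to cytoplasmic split Venus YFP fluorescence ratio reporting PPARg SRC-1 interaction.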 The procedure, abridged: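 Split-YFP (IFP1/IFP2) PPARg/SRC-1 reporter, HEK293T, 37 °C, 5% CO2; 8 h compound; formaldehyde fix + Draq5; high-content imaging, N/C ratio, ≥350 cells/image, positive direction vs DMSO.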

For experiment [10] the target is unchanged. The experiment is described as follows: OT_PPARg_PPARgSRC1_1440: Odyssey Thera (OT) 24-hour Protein-Complementation Assay for Peroxisome Proliferator-activated Receptor Gamma/ SRC-1 Co-activator (AID 2283388).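 Note: nuclear to cytoplasmic ratio of reconstituted Venus YFP fluorescence in fixed imaged cells.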 The procedure, abridged:
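Protein-fragment complementation between PPARg and coactivator SRC-1 was measured by fluorescence imaging in transiently transfected HEK293T cells after 24 h treatment. Signal was quantified as N/C ratio in the 488 nm channel, with DMSO as negative control.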

The nature of experiment [11]: CEETOX_H295R_11DCORT: CeeTox H295R High-throughput Steroidogenesis Assay for 11-Deoxycortisol (11DCORT) (AID 2283432; active = hit-call score of the fitted dose curve at least 0.9, where 1 is the maximum; inactive = score below 0.9;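 note: human adrenal H295R cells prestimulated with 10 µM forskolin for 48 h; 11-deoxycortisol secreted into the medium measured by LC-MS/MS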). The following applies: actives raise or lower the signal. The procedure, abridged:
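Steroidogenesis in human H295R cells: 48 h chemical exposure after forskolin priming, 11-deoxycortisol measured by LC-MS/MS.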

Experiment [12] can be described thus: CEETOX_H295R_OHPREG: CeeTox H295R High-throughput Steroidogenesis Assay for OH-Pregnenolone (OHPREG) (AID 2283434; active = hit-call score of the fitted dose curve at least 0.9, where 1 is the maximum; inactive = score below 0.9). The conditions noted are these: actives raise or lower the signal. The procedure, abridged: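 Hormone levels in spent medium were measured by tandem mass spectrometry following liquid-liquid extraction. Cells (H295R) had been forskolin-stimulated (10 uM, 48 h) before a 48 h chemical exposure at 0.1% DMSO, with activity fitted in both directions against DMSO.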

Experiment [13] in a line: CEETOX_H295R_OHPROG: CeeTox H295R High-throughput Steroidogenesis Assay for OH-Progesterone (OHPROG) (AID 2283435; active = hit-call score of the fitted dose curve at least 0.9, where 1 is the maximum; inactive = score below 0.9;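 for AC50: human adrenal H295R cells primed 48 h with 10 µM forskolin; 17alpha-hydroxyprogesterone secreted into medium measured by HPLC-MS/MS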). The conditions noted are these: actives raise or lower the signal. The procedure, abridged: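 H295R, 10 uM forskolin prestim 48 h; cmpd in 0.1% DMSO 48 h; medium MTBE-extracted, HPLC-MS/MS for OH-progesterone; 7-pt std curve; bidirectional fit vs DMSO; MTT viability, chemicals diluted until viability >/=70%.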

Experiment [14] is described as follows: CEETOX_H295R_CORTIC: CeeTox H295R High-throughput Steroidogenesis Assay for Corticosterone (CORTIC) (AID 2283437; active = hit-call score of the fitted dose curve at least 0.9, where 1 is the maximum; inactive = score below 0.9;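 note: corticosterone secreted into medium quantified by mass spectrometry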). The conditions noted are these: actives raise or lower the signal. The procedure, abridged: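 Corticosterone secreted into medium is measured by reverse-phase HPLC with tandem MS following liquid-liquid extraction. Cells are forskolin-stimulated (10 uM, 48 h) before 48 h test exposure; activity fitted in both directions against DMSO.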

A short description of experiment [15]: CEETOX_H295R_CORTISOL: CeeTox H295R High-throughput Steroidogenesis Assay for Cortisol (AID 2283438; active = hit-call score of the fitted dose curve at least 0.9, where 1 is the maximum; inactive = score below 0.9;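 note: cortisol secreted into medium quantified by LC-MS/MS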). The following applies: actives raise or lower the signal. The procedure, abridged:
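Forskolin 10 uM 48 h prestim → test cmpd in DMSO (0.1% final) 48 h → medium MTBE-extracted → LC-MS/MS cortisol vs 7-pt std curve. Gain/loss of signal fitted vs DMSO. MTT viability in same wells.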

A short description of experiment [16]: CEETOX_H295R_DOC: CeeTox H295R High-throughput Steroidogenesis Assay for DOC (AID 2283439; active = hit-call score of the fitted dose curve at least 0.9, where 1 is the maximum; inactive = score below 0.9). The conditions noted are these: actives raise or lower the signal. A digest of the protocol: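 Readout: 11-deoxycorticosterone in culture medium by reverse-phase C18 HPLC with ESI+ tandem MS after MTBE extraction. Cells: H295R, forskolin-primed (10 uM, 48 h), chemical-treated 48 h; DMSO 0.1% final. Activity fitted bidirectionally versus DMSO.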

A short description of experiment [17]: CEETOX_H295R_ANDR: CeeTox H295R High-throughput Steroidogenesis Assay for Androstenedione (ANDR) (AID 2283436; active = hit-call score of the fitted dose curve at least 0.9, where 1 is the maximum; inactive = score below 0.9;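 note: human H295R adrenal cells exposed for 48 h with androstenedione measured in medium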). The conditions noted are these: actives raise or lower the signal. The procedure, abridged: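 Read-out is androstenedione secreted into medium, measured by tandem mass spectrometry after liquid-liquid extraction. Cells were H295R, dosed for 48 h per modified OECD 456; activity fitted in both directions relative to DMSO.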

Experiment [18] deals with mouse Estrogen Receptor alpha (Era), Esr1 (gene 13982) (UniProt P19785). Description: NVS_NR_mERa: NovaScreen (NVS) Nuclear Receptor Binding Assay for mouse Estrogen Receptor alpha (Era) (AID 2283378).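 Note: hit means loss of bound radioligand signal relative to DMSO.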 The procedure, abridged:
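Extracted mouse Era incubated with tritiated or iodinated radioligand plus test chemical, 18 h. Bound fraction separated on filters, counted by scintillation. DMSO = negative control/baseline; duplicate single-point at 25 uM, then concentration-response follow-up.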

Experiment [19] deals with human Norepinephrine Transporter (NET), SLC6A2 (gene 6530) (UniProt P23975). The experiment is described as follows: NVS_TR_hNET: NovaScreen (NVS) Transporter Assay for human Norepinephrine Transporter (NET) (AID 2283377).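 For AC50: displacement of radioligand from human NET seen as loss of scintillation signal.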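 Note: cell-free membrane protein extracted from CHO cells expressing human NET.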 A digest of the protocol: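 Scintillation counts of filter-retained radioligand served as the readout, taken 1 h post-dosing in a cell-free CHO-derived system. Test chemicals ran first at 25 uM in duplicate; confirmed hits were retested across concentrations.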
human Norepinephrine Transporter (NET), SLC6A2 (gene 6530), sequence (P23975 whole entry, looked up): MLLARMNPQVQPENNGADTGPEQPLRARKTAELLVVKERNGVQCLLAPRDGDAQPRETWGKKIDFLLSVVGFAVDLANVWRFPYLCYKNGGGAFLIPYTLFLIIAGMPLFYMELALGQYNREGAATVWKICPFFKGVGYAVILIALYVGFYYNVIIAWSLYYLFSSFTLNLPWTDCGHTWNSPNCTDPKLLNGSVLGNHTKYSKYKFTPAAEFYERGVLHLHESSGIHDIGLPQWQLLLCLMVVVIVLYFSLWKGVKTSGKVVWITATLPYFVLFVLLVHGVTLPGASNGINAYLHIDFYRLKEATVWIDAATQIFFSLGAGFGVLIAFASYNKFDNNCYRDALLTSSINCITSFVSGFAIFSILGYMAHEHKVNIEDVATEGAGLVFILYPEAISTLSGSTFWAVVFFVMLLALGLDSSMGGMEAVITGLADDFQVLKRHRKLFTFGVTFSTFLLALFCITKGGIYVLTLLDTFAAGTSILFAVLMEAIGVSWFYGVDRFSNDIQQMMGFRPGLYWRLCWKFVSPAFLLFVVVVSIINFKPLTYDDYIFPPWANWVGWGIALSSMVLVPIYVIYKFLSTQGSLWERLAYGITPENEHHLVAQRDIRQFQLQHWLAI

mouse Estrogen Receptor alpha (Era), Esr1 (gene 13982), sequence (P19785 whole entry, looked up): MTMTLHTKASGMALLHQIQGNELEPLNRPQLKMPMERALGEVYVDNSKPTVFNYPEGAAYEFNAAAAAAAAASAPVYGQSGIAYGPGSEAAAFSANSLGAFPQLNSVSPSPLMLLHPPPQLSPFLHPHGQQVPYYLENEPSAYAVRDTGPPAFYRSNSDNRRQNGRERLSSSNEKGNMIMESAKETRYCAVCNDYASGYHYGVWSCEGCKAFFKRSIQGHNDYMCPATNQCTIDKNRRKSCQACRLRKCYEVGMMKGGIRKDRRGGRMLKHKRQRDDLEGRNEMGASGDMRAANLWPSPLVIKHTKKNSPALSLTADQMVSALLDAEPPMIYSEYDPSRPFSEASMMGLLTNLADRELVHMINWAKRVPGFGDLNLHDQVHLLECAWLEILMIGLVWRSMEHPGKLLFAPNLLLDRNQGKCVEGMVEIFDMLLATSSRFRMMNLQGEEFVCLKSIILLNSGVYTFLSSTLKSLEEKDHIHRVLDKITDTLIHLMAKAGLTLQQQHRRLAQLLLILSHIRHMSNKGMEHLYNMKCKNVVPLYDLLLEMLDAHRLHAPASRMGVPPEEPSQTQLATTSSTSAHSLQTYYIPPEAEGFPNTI
Peroxisome proliferator-activated receptor gamma (Homo sapiens), sequence (P37231 whole entry, looked up): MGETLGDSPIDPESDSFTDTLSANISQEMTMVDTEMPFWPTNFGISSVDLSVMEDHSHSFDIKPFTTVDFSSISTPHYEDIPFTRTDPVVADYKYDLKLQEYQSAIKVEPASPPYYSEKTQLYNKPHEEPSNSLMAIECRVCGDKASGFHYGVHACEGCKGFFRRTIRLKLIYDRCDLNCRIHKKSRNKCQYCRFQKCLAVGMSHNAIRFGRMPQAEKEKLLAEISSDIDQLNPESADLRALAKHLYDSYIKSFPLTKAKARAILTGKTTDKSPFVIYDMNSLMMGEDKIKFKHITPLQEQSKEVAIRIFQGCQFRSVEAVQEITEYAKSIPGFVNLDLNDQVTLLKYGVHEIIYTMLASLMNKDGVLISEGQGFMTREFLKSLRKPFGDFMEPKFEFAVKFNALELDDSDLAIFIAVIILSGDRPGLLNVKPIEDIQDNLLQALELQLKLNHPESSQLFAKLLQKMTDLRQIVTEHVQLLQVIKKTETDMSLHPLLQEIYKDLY
Retinoic acid receptor RXR-alpha (Homo sapiens), sequence (P19793 whole entry, looked up, the tested form may be a part): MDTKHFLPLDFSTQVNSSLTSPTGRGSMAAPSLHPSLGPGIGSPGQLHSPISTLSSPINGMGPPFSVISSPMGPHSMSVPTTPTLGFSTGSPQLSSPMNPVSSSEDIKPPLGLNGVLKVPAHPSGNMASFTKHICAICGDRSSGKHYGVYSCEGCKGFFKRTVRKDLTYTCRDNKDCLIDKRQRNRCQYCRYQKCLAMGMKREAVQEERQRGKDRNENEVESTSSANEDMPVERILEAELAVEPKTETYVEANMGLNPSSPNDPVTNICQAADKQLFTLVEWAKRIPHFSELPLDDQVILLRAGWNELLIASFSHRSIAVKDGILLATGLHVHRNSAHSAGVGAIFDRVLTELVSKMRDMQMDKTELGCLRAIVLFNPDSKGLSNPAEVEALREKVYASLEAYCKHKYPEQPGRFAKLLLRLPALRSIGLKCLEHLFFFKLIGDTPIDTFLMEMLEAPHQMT
Bile acid receptor (Homo sapiens), sequence (Q96RI1 whole entry, looked up, the tested form may be a part): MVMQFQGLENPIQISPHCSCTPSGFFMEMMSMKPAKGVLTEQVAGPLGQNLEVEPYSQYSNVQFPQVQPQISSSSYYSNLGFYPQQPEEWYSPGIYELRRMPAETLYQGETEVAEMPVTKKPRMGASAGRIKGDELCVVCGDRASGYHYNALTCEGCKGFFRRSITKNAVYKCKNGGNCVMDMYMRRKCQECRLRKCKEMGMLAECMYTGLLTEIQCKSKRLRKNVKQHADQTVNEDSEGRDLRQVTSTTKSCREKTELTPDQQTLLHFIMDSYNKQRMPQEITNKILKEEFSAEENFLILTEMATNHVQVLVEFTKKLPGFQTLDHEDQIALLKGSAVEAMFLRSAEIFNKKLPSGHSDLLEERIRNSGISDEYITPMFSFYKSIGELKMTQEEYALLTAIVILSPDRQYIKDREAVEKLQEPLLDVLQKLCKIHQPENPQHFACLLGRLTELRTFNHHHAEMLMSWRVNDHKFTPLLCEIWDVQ
Estrogen receptor (Homo sapiens), sequence (P03372 whole entry, looked up): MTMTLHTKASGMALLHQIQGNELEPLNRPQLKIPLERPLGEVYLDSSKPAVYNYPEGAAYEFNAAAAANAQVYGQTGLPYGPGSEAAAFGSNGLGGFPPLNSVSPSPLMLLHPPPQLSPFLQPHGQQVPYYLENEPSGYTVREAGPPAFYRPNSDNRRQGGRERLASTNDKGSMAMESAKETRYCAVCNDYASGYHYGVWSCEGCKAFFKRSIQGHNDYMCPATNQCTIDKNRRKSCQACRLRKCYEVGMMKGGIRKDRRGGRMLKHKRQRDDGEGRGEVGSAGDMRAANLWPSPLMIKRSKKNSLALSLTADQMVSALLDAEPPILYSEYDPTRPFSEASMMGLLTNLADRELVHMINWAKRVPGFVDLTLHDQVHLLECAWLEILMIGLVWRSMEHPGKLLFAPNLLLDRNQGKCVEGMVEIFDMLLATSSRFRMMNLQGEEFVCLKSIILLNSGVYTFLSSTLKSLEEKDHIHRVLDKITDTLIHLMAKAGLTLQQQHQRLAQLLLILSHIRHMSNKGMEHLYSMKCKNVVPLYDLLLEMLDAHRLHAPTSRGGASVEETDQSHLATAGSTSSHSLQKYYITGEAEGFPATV
Estrogen receptor beta (Homo sapiens), sequence (Q92731 whole entry, looked up, the tested form may be a part): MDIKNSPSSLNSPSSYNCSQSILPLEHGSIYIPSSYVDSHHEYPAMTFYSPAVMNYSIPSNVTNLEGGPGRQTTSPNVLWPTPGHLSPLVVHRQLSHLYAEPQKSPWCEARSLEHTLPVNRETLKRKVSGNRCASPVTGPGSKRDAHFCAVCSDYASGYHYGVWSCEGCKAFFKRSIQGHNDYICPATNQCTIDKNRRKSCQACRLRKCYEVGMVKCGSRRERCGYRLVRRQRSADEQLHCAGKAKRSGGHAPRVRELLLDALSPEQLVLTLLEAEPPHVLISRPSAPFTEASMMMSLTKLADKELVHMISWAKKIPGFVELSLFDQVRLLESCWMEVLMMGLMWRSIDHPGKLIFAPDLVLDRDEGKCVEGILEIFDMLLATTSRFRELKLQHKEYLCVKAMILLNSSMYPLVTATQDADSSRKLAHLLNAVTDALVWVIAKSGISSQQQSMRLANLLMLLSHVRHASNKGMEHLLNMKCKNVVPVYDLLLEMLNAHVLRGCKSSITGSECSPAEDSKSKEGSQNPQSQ
human Dopamine Transporter (DAT), SLC6A3 (gene 6531), sequence (Q01959 whole entry, looked up): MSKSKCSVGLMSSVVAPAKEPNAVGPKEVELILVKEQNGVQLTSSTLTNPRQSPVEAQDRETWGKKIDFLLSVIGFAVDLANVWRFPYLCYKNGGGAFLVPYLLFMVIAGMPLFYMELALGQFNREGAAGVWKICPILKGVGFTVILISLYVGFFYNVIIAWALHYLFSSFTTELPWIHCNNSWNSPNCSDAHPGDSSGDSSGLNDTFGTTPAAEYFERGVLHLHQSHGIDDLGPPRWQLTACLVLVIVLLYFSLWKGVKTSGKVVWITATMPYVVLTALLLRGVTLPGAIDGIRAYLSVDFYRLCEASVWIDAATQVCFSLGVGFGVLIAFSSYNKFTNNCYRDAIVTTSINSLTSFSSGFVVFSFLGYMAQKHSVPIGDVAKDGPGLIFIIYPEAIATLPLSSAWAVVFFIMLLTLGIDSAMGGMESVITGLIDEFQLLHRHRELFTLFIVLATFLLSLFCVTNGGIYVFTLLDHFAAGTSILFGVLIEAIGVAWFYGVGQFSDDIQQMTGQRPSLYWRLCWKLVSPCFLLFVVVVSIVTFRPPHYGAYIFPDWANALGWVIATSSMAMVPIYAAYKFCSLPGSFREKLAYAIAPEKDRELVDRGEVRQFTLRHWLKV

Usually AC50 stands for the midpoint of the concentration-response curve, whichever way the signal moves. For `C#CCOC(=O)[C@@H](C)Oc1ccc(Oc2ncc(Cl)cc2F)cc1`, the AC50 in experiment [1] was 7.24 µM (active); in [11], 9.92 µM (active); in experiment [13], 9.84 µM (active); in experiment [16], 6.87 µM (active). The molecule was called inactive in experiment [2], in experiment [3], in [4], in [5], in [6] and in [7]. In addition, the molecule was classed as inactive in [8], in experiment [9], in [10], in experiment [12], in [14] and in experiment [15].

As to `CCCCOCCOCCOCc1cc2c(cc1CCC)OCO2`, the AC50 in [1] is 35.7 µM (active); in experiment [5], 33.1 µM (active); in experiment [12], 5 µM (active). Moreover, the outcome in experiment [2], in experiment [6], in experiment [7], in experiment [8], in experiment [9] and in experiment [10] was inactive. Also, the molecule was called inactive in [13] and in [17].

With `CC(=O)S[C@@H]1CC2=CC(=O)CC[C@]2(C)[C@H]2CC[C@@]3(C)[C@@H](CC[C@@]34CCC(=O)O4)[C@H]12`, the AC50 in [18] is 6.63 µM (active); in experiment [11] it was 1.76 µM (active); in experiment [12] it was 0.805 µM (active); in [17], 1.63 µM (active); in experiment [15], 1.83 µM (active). The call in experiment [18], in [2], in experiment [3], in [4], in [7] and in experiment [8] was inactive. For the same molecule, the outcome in [9], in [10], in experiment [13], in experiment [14] and in experiment [16] was inactive.

In the case of `O=C(O)c1ccccc1`, the molecule was called inactive in experiment [19], in experiment [18], in experiment [3], in experiment [4], in experiment [7] and in experiment [8]. Moreover, the molecule was called inactive in experiment [9] and in experiment [10].

Consider `O=C(c1ccccc1)C1CCCCC1`, for which the call in experiment [18], in [3], in [4], in experiment [5], in [6] and in [7] was inactive. For the same molecule, the result in experiment [8], in experiment [9] and in [10] was inactive.

Turning to `c1ccc(Nc2ccccc2)cc1`, the AC50 in experiment [1] was 4.96 µM (active); in experiment [19], 3.18 µM (active); in [7], 50 µM (active). For the same molecule, the molecule was classed as inactive in [2], in [8], in experiment [9], in [10], in [12] and in [13].

For `O=C(c1ccc(O)cc1O)c1ccc(O)cc1O`, the AC50 was 470 nM (active) and 647 nM (active) and 1.69 µM (active) in experiment [18]; 2.09 µM (active) and 2.02 µM (active) and 2.21 µM (active) in experiment [2]; 2.11 µM (active) and 2.15 µM (active) and 2.89 µM (active) in experiment [3]; 2.24 µM (active) and 2.25 µM (active) and 2.67 µM (active) in experiment [4]; 50 µM (active) and 28 µM (active) in experiment [6]. Also, the outcome in [18], in experiment [5], in [7], in experiment [8], in experiment [9] and in experiment [10] was inactive.
